Assay outcomes (PubChem)
Only some compounds are listed: those with a hit (about 9.5% of all), similar ones and a draw of the others.
Tau FP inhib = blocks human tau fibril formation measured by polarization. AID 1468. Potency, µM (doses to about 57.7 µM), for the others: at the highest dose activity, negative = inhibition, most hits filed as inhibitors. P10636. 0.39% of 280,000 active. K18 P301L tau heparin fibrillization, Alexa594 FP, 6 h; further: nearly all actives have a fitted effect of over 55% in size
Target sequence (P10636 561-689 P618L limits assumed): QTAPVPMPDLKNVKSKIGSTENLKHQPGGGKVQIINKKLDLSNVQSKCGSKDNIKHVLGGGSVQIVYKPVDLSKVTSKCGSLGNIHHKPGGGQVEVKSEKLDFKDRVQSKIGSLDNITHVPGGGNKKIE
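FP of Alexa 594-tau after heparin (20 uM) induction. Substrate: human K18 P301L, 15 uM unlabeled, 0.24 uM labeled. Buffer 100 mM sodium acetate pH 7. 6 hr, 37 C.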
ALDH1A1 inh = blocks purified human ALDH1A1 activity | P00352 | AID 1030 | Potency, µM (highest dose often 75.3 µM), without a hit: at the highest dose activity, negative = inhibition, usual class: inhibitors | Purified ALDH1A1, NADH fluorescence, propionaldehyde substrate | 7.3% of 220,000 active; active means well fitted inhibition curve with a large enough effect, not every such curve was filed as active; inconclusive means small, poorly fitted or top-dose-only effect, or another doubt; inactive means no such curve, though single readings can be large or run the other way;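 further: plate controls were no enzyme wells and a reference inhibitor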
Tau fibril ThT = inhibitors of human tau fibril formation, thioflavin T binding; recombinant tau K18 P301L, heparin-induced fibrillization, ThT fluorescence; Potency, µM (highest dose often 57.4 µM), for the others: at the highest dose activity, negative = inhibition, hits mostly inhibitors; 2.1% of 270,000 active; AID 1460; P10636; further: nearly all actives have a fitted effect of over 55% in size
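Tau K18 P301L fragment (15 uM unlabeled plus 0.24 uM Alexa 594-labeled) in 100 mM sodium acetate pH 7 with compound, fibrillization induced by 20 uM heparin for 6 hr at 37 C. Thioflavin T (30 uM) added, fluorescence read after 1 hr (ex 450, em 510 nm).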
NPSR antag = neuropeptide S receptor (human) antagonism, cAMP | Q6W5P4 | CHO-NPSR cells, cAMP TR-FRET, antagonist mode | Potency, µM (series often up to 38.3 µM), for the others: at the highest dose activity change, negative = inhibition, usual class: inhibitors | 1% of 220,000 active | AID 1461; further: nearly all actives have a fitted effect of over 50% in size
Target sequence (Q6W5P4 whole entry, looked up): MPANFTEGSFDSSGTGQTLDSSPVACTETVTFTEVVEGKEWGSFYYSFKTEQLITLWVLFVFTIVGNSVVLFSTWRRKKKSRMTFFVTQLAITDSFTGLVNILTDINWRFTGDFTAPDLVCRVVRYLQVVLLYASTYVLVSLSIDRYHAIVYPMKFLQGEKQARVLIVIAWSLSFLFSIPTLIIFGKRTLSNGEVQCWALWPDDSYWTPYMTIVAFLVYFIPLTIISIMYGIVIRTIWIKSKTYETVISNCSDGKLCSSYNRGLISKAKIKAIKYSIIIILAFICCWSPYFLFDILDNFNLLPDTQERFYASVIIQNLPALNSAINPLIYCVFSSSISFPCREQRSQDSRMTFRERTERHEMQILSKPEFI
HPGD inh = HPGD (human) dehydrogenase inhibition; P15428; purified HPGD, NADH fluorescence kinetic, PGE2 substrate; Potency, µM, for the others: top-dose activity change, negative = inhibition, actives largely listed as inhibitors; 4.3% of 150,000 active; active means well fitted inhibition curve with a large enough effect, not every such curve was filed as active; inconclusive means small, poorly fitted or top-dose-only effect, or another doubt; inactive means no such curve, though single readings can be large or run the other way
Target sequence (P15428 whole entry, looked up): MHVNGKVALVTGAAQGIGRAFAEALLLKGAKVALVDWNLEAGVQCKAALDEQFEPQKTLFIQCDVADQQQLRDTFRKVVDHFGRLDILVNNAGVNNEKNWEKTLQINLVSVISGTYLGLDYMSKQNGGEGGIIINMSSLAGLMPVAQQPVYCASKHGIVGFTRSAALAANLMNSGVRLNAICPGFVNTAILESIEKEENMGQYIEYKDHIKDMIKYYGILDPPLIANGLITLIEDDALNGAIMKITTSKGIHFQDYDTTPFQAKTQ
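NADH formation kinetics: reaction with 30 uM PGE2 and 1 mM NAD+ (final), 20 nM enzyme, Tris-HCl pH 8 with Tween 20, after 15 min compound preincubation at room temperature. Fluorescence change, last versus first of five reads.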
Tau fluor cs = counter-screen for tau fibril formation inhibitors; tau K18 P301L Alexa594 fluorescence, heparin fibrillization; Potency, µM (doses to about 57.7 µM), for the others: at the top dose activity change, negative = decrease; 0.93% of 280,000 active; AID 1463; further: nearly all actives have a fitted effect of over 55% in size
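Human tau K18 P301L (15 uM unlabeled, 0.24 uM Alexa 594-labeled) in 100 mM sodium acetate pH 7 with 20 uM heparin, 6 hr at 37 C. ThT 30 uM added, 1 hr ambient; Alexa 594 FP and total fluorescence read at 555/632 nm.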
* hit, by the source's call; u = inconclusive; x = no result given; [ ] = another dose, or the depositor's remark. Unless noted, the call rests on the fitted dose curve; in most records, active means well fitted curve in the direction sought with a large enough effect; inconclusive means small, poorly fitted or top-dose-only effect, or another doubt; inactive means no such curve, though single readings can be large; an effect the other way counts as inactive or inconclusive. Unless noted, on the % scale 0 is the no-effect control and ±100 the full control effect; potency means the concentration at half of the fitted maximal effect.

SMILES | Tau FP inhib | ALDH1A1 inh | Tau fibril ThT | NPSR antag | HPGD inh | Tau fluor cs
CN(C)c1ccc(N/C=C/C(=O)c2ccco2)cc1 | u | 28.2µM* | 2µM* | u | 35.5µM* | u
COc1ccc(CNc2cc(C)nc3ncnn23)c(OC)c1 | 5.2% | -15.3% | -10.8% | -11.9%[46.1 µM] | 31.6µM* | -9.7%
COc1ccccc1NC(=O)CN1CCN(CC(=O)Nc2ccc(F)cc2)CC1 | -0.5% | 25.1µM* | -4.7% | -16.6%[46.1 µM] | -19.0% | -1.5%
O=C(COC(=O)CNC(=O)c1ccc(Br)cc1)NCCC1=CCCCC1 | 8.8% | u | -7.9% | 7.4% | x | -8.5%
COc1ccc(-n2c(=O)c3c4c(sc3n(CC(=O)N3CCCCC3C)c2=O)CCC4)c(OC)c1 (stereo unspecified) | -1.5% | x | -4.3% | x | x | -10.4%
Cn1cccc1Cc1nnc(SCC(=O)Nc2ccc3c(c2)OCCO3)n1-c1ccc(F)cc1 | 1.4% | 20µM* | -9.3% | -10.1% | -0.2% | -14.8%
CCc1ccc(NC(=O)Cn2c(=O)n(Cc3nc(-c4ccccc4)no3)c(=O)c3cc4c(cc32)OCO4)cc1 | u | x | 16.0% | x | x | -18.4%
CN(c1ccc(OCc2nnc(-c3ccccc3)o2)cc1)S(=O)(=O)c1ccccc1 | 1.7% | 5.1% | -14.7% | -18.9%[46.1 µM] | 7.94µM* | -28.0%
C/C(=N\Nc1ccc(F)cc1F)c1ccc(N2CCOCC2)cc1 | -1.3% | 15.8µM* | u | -10.3% | x | -23.7%
O=C(Nc1ccc(F)c(Cl)c1)Nc1csc2ccccc12 | u | x | x | u | x | 7.94µM*[quencher]
CCN(CC)S(=O)(=O)c1ccc2c(c1)c(C(=O)O)cn2C | 2.7% | -1.4% | 4.6% | 2.7%[46.1 µM] | -11.7% | 1.9%
O=C(CSc1nnc(-c2ccccc2)o1)c1nnc(-c2ccccc2)o1 | u | u | 15.8µM* | -6.1%[46.1 µM] | u | u
CC1=C(c2ccc(C(C)C)cc2)S(=O)(=O)N=C1N1CCC(C(=O)NCCc2ccco2)CC1 | -5.1% | x | u | x | x | 2.5%
CC(C)[C@@H](CC(=O)N[C@@H]1CCCC[C@H]1C(=O)N[C@H](CC(=O)N[C@@H](CCC(=O)O)CC(=O)O)Cc1ccccc1)NC(=O)C[C@H](Cc1c[nH]c2ccccc12)NC(=O)[C@@H]1CNCC[C@H]1N | -2.9% | -13.0% | -8.8% | x | -6.8% | -12.2%
Cn1c(COc2ccc(Cl)cc2)nnc1SCc1ncc(-c2ccccc2)o1 | 2.8% | 20µM* | -17.5% | u | -5.2% | 3.6%
Clc1ccc(OCc2nc(-c3ccncc3)no2)c(Br)c1 | -6.1% | -4.7% | u | -7.2% | 17.8µM* | -29.2%
O=C(COc1ccc(Br)cc1Cl)NC(=S)N1CCc2ccccc21 | -11.6% | u | u | -15.7% | u | -27.0%
CN=c1scc(C)n1/N=C/c1ccc(O)c(O)c1O | 25.1µM* | 3.16µM* | 7.08µM* | -18.7%[46.1 µM] | 7.08µM* | u
CCOC(=O)CN1C(=O)S/C(=C/c2ccc(N3CCCCC3)o2)C1=O | 0.0% | 25.1µM* | u | -13.9%[46.1 µM] | -7.7% | -6.0%
O=C(NCc1ccccc1)c1ccc2c(c1)C(=O)N(CC1CCCO1)C2=O (stereo unspecified) | 5.9% | 5.01µM* | -7.6% | -3.9%[46.1 µM] | -20.0% | -9.0%
COc1ccc(C(Cl)=C(c2ccc(OC)cc2)c2ccc(OC)cc2)cc1 | u | -14.8% | -9.7% | 7.94µM* | -22.0% | -19.5%
CC1(C)CC(=O)C2=C(C1)OC(N)=C(C#N)C21CCN(C(=O)OCc2ccccc2)CC1 | -1.3% | 10µM* | u | u | -27.3% | -16.9%
O=C(Nc1cc(S(=O)(=O)N2CCOCC2)ccc1N1CCOCC1)C1CCCO1 (stereo unspecified) | 4.2% | 9.9% | -3.2% | -4.5% | x | -5.8%
O=C(CN1CCCC(O)C1)N1c2ccccc2Sc2ccc(C(F)(F)F)cc21 (stereo unspecified) | -5.9% | -2.9% | -13.2% | -19.9%[46.1 µM] | x | -9.5%
C=CCn1c(SCC(=O)N2CCCC2)nc2scc(-c3cccs3)c2c1=O | 4.6% | u | -8.2% | -5.7%[46.1 µM] | -13.3% | -0.1%
SMILES | Tau FP inhib | ALDH1A1 inh | Tau fibril ThT | NPSR antag | HPGD inh | Tau fluor cs
O=C(O)c1cccc(-c2ccc(/C=c3/sc4nc5ccccc5n4c3=O)o2)c1 | 8.1% | u | u | 38.2% | x | -7.1%
NC(N)=N[C@H](CC(=O)O)c1ccccc1 | x | 8.2%[13.5 µM] | x | x | -8.8% | x
CCc1nc2ccccc2c(C(=O)OCc2nnc(-c3ccccc3)o2)c1C | 3.0% | u | u | -17.8%[46.1 µM] | 20µM* | -16.3%
O=C(/C=C/Nc1ccc(F)c(Cl)c1)c1ccco1 | -0.1% | 28.2µM* | u | 13.4%[46.1 µM] | -23.8% | -26.4%
CCOC(=O)C1CCN(S(=O)(=O)c2c(C)n(C)c(=O)n(C)c2=O)CC1 | 0.0% | 4.8% | -2.4% | -8.4%[46.1 µM] | -5.3% | -5.1%
CC(=O)CC(C)(C)S(=O)(=O)c1ccc(Oc2ccc(S(=O)(=O)C(C)(C)CC(C)=O)cc2)cc1 | 4.4% | 8.91µM* | 4.5% | -0.1% | -0.3% | 2.6%
O=C(C1=C[C@@H](c2ccc(C(F)(F)F)cc2)C[C@@H](OCCCCO)O1)N1CCN(Cc2ccc3c(c2)OCO3)CC1 | 2.1% | -4.1% | -15.2% | u | x | -5.2%
Cc1nc(N)sc1C(=O)NN | -5.6% | 25.1µM* | -5.0% | -13.2% | x | -0.9%
Clc1cc(Cl)cc(Cl)c1 | x | 2.8% | x | x | 0.9% | x
O=C(CSc1nnc(CNC(=O)c2c(F)cccc2Cl)o1)Nc1cccc(F)c1 | -8.8% | x | -3.2% | x | x | -8.2%
COC(=O)c1cc2oc(C)cc2n1CC(=O)N1CCCc2ccccc21 | 7.2% | 20µM* | u | -15.1%[46.1 µM] | -16.8% | -10.9%
Oc1cccc(C(=S)N2CCCCC2)c1 | u | 11.2µM* | u | 8.8% | x | -4.0%
CCOC(=O)c1nc(C)sc1-c1ccnn1S(=O)(=O)c1ccccc1C(F)(F)F | -2.8% | u | -13.2% | u | x | -21.5%
O=C(Nc1ccc(Cl)c(Cl)c1)c1ccc(Cn2cc(Cl)cn2)cc1 | -3.3% | 6.2% | 7.3% | -39.7% | u | 5.1%
Cc1noc(C)c1C(=O)OCC(=O)c1c[nH]c2ccccc12 | 6.9% | 4.2% | -11.9% | -11.7%[46.1 µM] | -11.1% | -17.3%
COc1cccc(NC(=O)Nc2cc(-c3cn4cccnc4n3)ccc2C)c1 | u | x | -7.7% | x | x | -13.0%
